# Screening results: PubChem BioAssay, National Center for Advancing Translational Sciences (NCATS)
# APE1 inh = APE1 (human) endonuclease inhibition; P27695; 350,000 compounds, 0.35% hits; recombinant APE1, TAMRA/BHQ-2 abasic DNA cleavage fluorescence; Potency, µM (series often up to 65.8 µM), for inactives: at the top dose activity change, negative = inhibition, usual class: inhibitors;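 further: potency means the concentration at half of the fitted maximal effect; plate controls were vehicle for no effect and reference inhibitor for full effect; nearly all actives have a fitted effect of over 55% in size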
# Target sequence (P27695 whole entry, looked up): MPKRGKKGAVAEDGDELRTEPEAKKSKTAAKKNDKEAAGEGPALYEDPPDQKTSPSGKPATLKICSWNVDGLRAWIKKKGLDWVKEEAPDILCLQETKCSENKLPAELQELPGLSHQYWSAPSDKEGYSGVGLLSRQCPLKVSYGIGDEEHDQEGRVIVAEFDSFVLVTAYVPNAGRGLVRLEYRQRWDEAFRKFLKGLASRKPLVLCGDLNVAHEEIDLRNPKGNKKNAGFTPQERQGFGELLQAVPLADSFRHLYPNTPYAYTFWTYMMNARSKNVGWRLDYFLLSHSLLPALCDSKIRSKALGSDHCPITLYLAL
#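 Enzyme (0.75 nM final) and test compound are incubated 15 min at room temperature before adding 50 nM quenched THF abasic-site duplex. Cleavage dequenches TAMRA, followed at 525/598 nm over three reads one minute apart.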
# KAT2A inh = blocks human GCN5L2 histone acetyltransferase; Q92830; GCN5L2 HAT assay, ThioGlo1 CoA-SH fluorescence; Potency, µM (doses to about 58.9 µM), for inactives: at the highest dose activity change, negative = inhibition, usual class: inhibitors; 390,000 compounds, 0.21% hits; further: potency means the concentration at half of the fitted maximal effect
#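 qHTS, 1536-well. 20nM enzyme, pH 7.5 HEPES/EDTA/Tween-20 buffer; 15 min compound preinc., RT. Start: 75uM H3(1-25), 70uM AcCoA, 50uM ThioGlo1. Read Ex340/Em540 at t=0 (autofluorescence flag) and t=20 min.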
# PI5P4K alpha inh = blocks human PI5P4K alpha kinase activity. AID 652105. max response, %. 330,000 compounds, 1.2% hits. PI5P4Kalpha enzyme, ADP-Glo luminescence, 60 min; hits give low values. P48426; active means max response of -50% or lower; inconclusive means between -30% and -50%; inactive means -30% or higher; further: value at the top dose of about 77 µM
#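 Enzyme plus substrate dispensed, test compounds pinned in, then ATP (5 microM final) added. After 60 min at RT, ADP-Glo reagent 1 for 45 min and reagent 2 for 30 min preceded luminescence imaging.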
# RECQ1 inh-1 = inhibitors of human RECQ1 DNA helicase; P46063; RECQ1 DNA unwinding, red fluorescence kinetic read; Potency, µM (titrated, usually from 57.3 µM), inactives show at the highest dose activity, negative = inhibition, most hits filed as inhibitors; 240,000 compounds, 0.54% hits; AID 2549;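 further: potency means the concentration at half of the fitted maximal effect; plate controls were vehicle for no effect and no enzyme for full effect; nearly all actives have a fitted effect of over 30% in size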
#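 50 nM RECQ1T1 preincubated 15 min with compound in Tris pH 8.0 buffer with MgCl2, DTT, Tween-20 and 2.5 ug/ml poly(dI-dC); started with 200 nM TAMRA/BHQ-2 forked duplex and 2 mM ATP. Unwinding read as fluorescence (525/598 nm), two reads 2 h apart.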
# BLM helicase inh = blocks DNA unwinding by human BLM helicase; recombinant BLM DNA unwinding, fluorescence dequenching; Potency, µM (top dose mostly 56.1 µM), for inactives: at the highest dose activity change, negative = inhibition, actives largely listed as inhibitors; 350,000 compounds, 0.2% hits; AID 2528;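 further: potency means the concentration at half of the fitted maximal effect; plate controls were vehicle for no effect and no enzyme for full effect; nearly all actives have a fitted effect of over 35% in size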
# FEN1 inhibitor = blocks human flap endonuclease 1. P39748. 390,000 compounds, 0.35% hits. Recombinant FEN1 flap cleavage, fluorescence, 15 min. Potency, µM (series often up to 114 µM), inactives show at the highest dose activity change, negative = inhibition, hits mostly inhibitors; further: potency means the concentration at half of the fitted maximal effect; nearly all actives have a fitted effect of over 65% in size
#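 With each library titrated from low to high concentration, compounds met 10 nM FEN1 for 15 min at room temperature before 50 nM substrate was added; readings at 0 and 15 min fed four-parameter Hill curve fits.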
# RECQ1 inh conf = confirmation of human RECQ1 helicase inhibitors. 610 compounds, 28% hits. shares compounds with RECQ1 inh-1. Potency, µM (top dose mostly 229 µM), without a hit: at the highest dose activity change, negative = inhibition, hits mostly inhibitors. RECQ1 helicase DNA unwinding, fluorescence. AID 2708; further: potency means the concentration at half of the fitted maximal effect; nearly all actives have a fitted effect of over 45% in size
# ADP FP counter = ADP displacement flagged in RECQ1 inhibitor counter-screen; shares compounds with RECQ1 inh-1; 530 compounds, 27% hits; ADP fluorescence polarization displacement counterscreen; Potency, µM (top dose mostly 228 µM), inactives show top-dose activity change, negative = inhibition, most hits filed as inhibitors; further: potency means the concentration at half of the fitted maximal effect; nearly all actives have a fitted effect of over 45% in size
# RECQ1 inh-2 = blocks human RECQ1 DNA unwinding | recombinant RECQ1 DNA unwinding, red fluorescence | AID 504841 | Potency, µM (titrated, usually from 119 µM), inactives show at the top dose activity, negative = inhibition, most hits filed as inhibitors | shares compounds with RECQ1 inh-1 | 1,100 compounds, 15% hits; further: potency means the concentration at half of the fitted maximal effect; nearly all actives have a fitted effect of over 50% in size
# * hit, by the source's call; i = inactive; ? = inconclusive; · = no result shown; [ ] = another dose, or the depositor's remark. Hits are enriched below; roughly 1.5% of the tested compounds scored in any of these assays. Unless noted, the call rests on the fitted dose curve; in most records, active means well fitted curve in the direction sought with a large enough effect; inconclusive means small, poorly fitted or top-dose-only effect, or another doubt; inactive means no such curve, though single readings can be large; an effect the other way counts as inactive or inconclusive. Unless noted, on the % scale 0 is the no-effect control and ±100 the full control effect.
SMILES,APE1 inh,KAT2A inh,PI5P4K alpha inh,RECQ1 inh-1,BLM helicase inh,FEN1 inhibitor,RECQ1 inh conf,ADP FP counter,others
CCN(C(=O)C(=O)c1c(C)[nH]c2ccccc12)c1ccccc1,·,·,·,·,·,-20%,·,·,
COc1ccc(NC(=O)c2ccc3c(SCC(=O)O)c4c(nc3c2)CCCC4)c(OC)c1,?,?,-10,?,-29%,?,·,·,RECQ1 inh-2=-6%
O=c1cc(-c2ccccc2)nc2nc(-c3ccco3)[nH]n12,-6%,-2%,-20,25µM*,-15%,-4%,·,·,RECQ1 inh-2=-4%
COCCCn1c(=O)/c(=C\c2ccccc2OC(F)F)s/c1=C(/C#N)C(=O)NC(C)C,1%,-1%,11,?,-7%,-1%,·,·,RECQ1 inh-2=-13%
COc1cccc(Nc2ncc3nc(-c4cc(F)cc(F)c4)c(=O)n(CCC#N)c3n2)c1,18%,-16%,·,?,-5%,·,·,·,RECQ1 inh-2=?
Cc1ccc(NC(=O)Cc2ccc(Cl)cc2)cc1S(=O)(=O)N1CCCCCC1,-8%,-7%,7,·,·,-13%,·,·,
CCCCC#Cc1ccc(C(=O)NNC(=O)Nc2ccccc2)o1,5%,?,-8,28µM*,-8%,1%,·,·,RECQ1 inh-2=?
Cc1onc(-c2c(F)cccc2Cl)c1C(=O)NCc1ccco1,-9%,-6%,1,-1%,-1%,8%,·,·,
O=C1CC(=O)CC(c2ccccc2Cl)C1,-9%,-7%,-13,?,5%,15%,·,·,RECQ1 inh-2=-15%
CCNc1nc(C#N)nc(Nc2ccccc2)n1,·,·,·,·,·,-18%,·,·,
CCCN1C(=O)c2ccccc2NC1c1ccc(OC)c(COc2cccc(C)c2C)c1 (stereo not drawn),·,·,·,·,·,-22%,·,·,
Cc1nc(C(=O)Nc2cccc(Cl)c2)nn1-c1cc(OC(C)C)c(Cl)cc1Cl,-4%,-2%,·,35µM*,-9%,-1%,·,·,RECQ1 inh-2=-13%
O=c1[nH]c(Nc2ccccc2)cc2ccccc12,?,-12%,-28,?,3%,?,·,·,RECQ1 inh-2=?
CCCN1CCC(=O)N(C(CSc2ccc(Br)cc2)CC(C)C)CC1 (stereo not drawn),-2%,·,·,-1%,3%,-17%,·,·,
Nc1ccc(N2CCCCCC2)cc1,?,-6%,·,14µM*,-12%,·,-3%[114 µM],·,
CSc1ccc(C2C(C#N)=C(N)Oc3c2ccc(=O)c2c(C)oc(C)c32)cc1 (stereo not drawn),?,?,-65*,?,-4%,?,·,·,RECQ1 inh-2=?
CCN(CC)S(=O)(=O)c1ccc2c(c1)nc(CCC(=O)O)n2CC,-1%,-3%,-7,i,4%,-2%,10%,5%,
